# KinaseGlo FLuc: Counterscreen for Luciferase (Kinase-Glo TM) Inhibition; Kinase-Glo luciferase, ATP luminescence, 8 min; Luciferin 4-monooxygenase (Photuris pensylvanica), Q27757; Potency, µM (titrated, usually from 38.3 µM), without a hit: top-dose activity change, negative = inhibition, most hits filed as inhibitors; 0.28% of 200,000 active; AID 1379, 2008; note: % is set by controls: 0 for no effect and ±100 for the full control effect; nearly all actives have a fitted effect of over 60% in size
#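 Compounds were added to a substrate mix at pH 7.2 (50 mM imidazole, 10 uM ATP, within the enzyme's linear range), followed by Kinase-Glo detection reagent; luminescence was measured after 8 minutes at ambient temperature.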
# ELG1 genotoxic: qHTS screen for small molecules that induce genotoxicity in human embryonic kidney (HEK293T) cells expressing luciferase-tagged ELG1. 1.3% of 330,000 active. HEK293T ELG1-luciferase reporter, luminescence, 16 h. Potency, µM (series often up to 46 µM), inactives show top-dose activity change, positive = activation, most hits filed as activators. AID 504466, 2011; note: % of control where 0% means no effect; nearly all actives have a fitted effect of over 60% in size
#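 16 hr compound incubation (37 °C, 5% CO2) of HEK293T cells carrying luciferase-tagged ELG1; luciferase then measured by ONE-Glo luminescence after 30 min at RT.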
# NPC1 promoter act: qHTS Assay for NPC1 Promoter Activators; Potency, µM (top dose mostly 9.22 µM), inactives show at the highest dose activation, most hits filed as activators; Huh7 NPC1 promoter luciferase reporter, 24 h; 2.4% of 320,000 active; AID 485313, 2010; note: % of control where 0% means no effect; nearly all actives have a fitted effect of over 60% in size
#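 Stable NPC1-promoter luciferase Huh7 line; cpd (DMSO) 24 h, 37 °C, 5% CO2; Amplite luciferase reagent 10 min RT; luminescence readout. qHTS format.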
# SMN2 splice up: qHTS Assay for Enhancers of SMN2 Splice Variant Expression | AID 1458, 2008 | 2.8% of 210,000 active | HEK293 SMN2-luciferase splicing reporter, luminescence, 30-36 h | Potency, µM (series often up to 46.1 µM), for the others: at the highest dose activity change, positive = activation, hits mostly activators; note: % of control where 0% means no effect; nearly all actives have a fitted effect of over 55% in size
#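 qHTS luciferase splicing reporter: luminescence rises when SMN2 exon 7 is included in transfected HEK293 cells. Compound exposure lasted 30-36 h at 37C, with 4.5 mM final sodium butyrate as control, followed by a ONE-Glo read.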
# FLuc counter: qHTS profiling assay for firefly luciferase inhibitor/activator using purifed enzyme and Km concentrations of substrates (counterscreen for miR-21 project); purified FLuc, Km substrates, luminescence inhibition; Potency, µM (highest dose often 57.5 µM), without a hit: top-dose activity change, negative = inhibition, most hits filed as inhibitors; 6.9% of 360,000 active; Luciferin 4-monooxygenase (Photinus pyralis), P08659;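 note: plate controls were vehicle for no effect and reference inhibitor for full effect; nearly all actives have a fitted effect of over 55% in size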
# Target sequence (P08659 whole entry, looked up): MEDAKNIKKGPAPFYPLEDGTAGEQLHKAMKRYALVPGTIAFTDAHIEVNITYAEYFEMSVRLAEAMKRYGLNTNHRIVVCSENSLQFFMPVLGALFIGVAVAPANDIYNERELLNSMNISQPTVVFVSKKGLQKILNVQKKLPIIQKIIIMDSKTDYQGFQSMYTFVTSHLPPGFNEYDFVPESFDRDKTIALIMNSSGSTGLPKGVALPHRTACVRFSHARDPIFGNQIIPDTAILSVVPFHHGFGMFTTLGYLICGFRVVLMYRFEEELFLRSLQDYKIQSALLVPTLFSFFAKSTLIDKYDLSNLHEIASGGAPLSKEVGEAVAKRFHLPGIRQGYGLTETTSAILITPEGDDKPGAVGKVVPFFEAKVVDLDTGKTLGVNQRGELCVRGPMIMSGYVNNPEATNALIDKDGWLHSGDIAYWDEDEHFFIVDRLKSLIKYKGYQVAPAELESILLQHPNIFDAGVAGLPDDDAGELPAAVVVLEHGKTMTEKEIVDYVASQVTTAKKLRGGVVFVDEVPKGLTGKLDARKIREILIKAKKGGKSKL
#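 Biochemical qHTS of compounds, final roughly 60 µM downward over six points, against 10 nM purified firefly luciferase using Km concentrations of substrates (10 uM D-luciferin, 10 uM ATP) in Tris acetate pH 7.5 buffer; luminescence output.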
# Rab9 promoter act: qHTS Assay for Rab9 Promoter Activators; Huh7 Rab9 promoter-luciferase reporter, luminescence, 24 h; Potency, µM (highest dose often 9.22 µM), for inactives: at the top dose activation, negative = inhibition, hits mostly activators; 2.8% of 320,000 active; AID 485297, 2010; note: % of control where 0% means no effect; nearly all actives have a fitted effect of over 60% in size
#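 Huh7 cells stably carrying Rab9 promoter–luciferase reporter, plated 1500 cells/well, compound added after 2 h and incubated 24 h at 37 °C; luciferase luminescence then read after 10 min with detection reagent.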
# Starred values were filed as active, the others as inactive; ? = inconclusive; . = no result given; [ ] = remark or other dose. The list is not random: actives were taken first. Their share in the collection is about 7.4%. Calls come from the whole dose curve; as a rule, active = well fitted curve in the direction sought with a large enough effect; inconclusive = small, poorly fitted or top-dose-only effect, or another doubt; inactive = no such curve, though single readings can be large; an effect the other way counts as inactive or inconclusive. Potency is the fitted concentration of half-maximal effect.
SMILES,KinaseGlo FLuc,ELG1 genotoxic,NPC1 promoter act,SMN2 splice up,FLuc counter,Rab9 promoter act
CCOc1ccc(OCCSc2nc3ccccc3o2)cc1,-5%,10%,7%,4%,-18%,-2%
CCN(CC)CC#CCOC(=O)[C@@](O)(c1ccccc1)C1CCCCC1,-2%[17.1 µM],.,.,-17%[20.6 µM],.,.
COc1cccc(NC(=O)CSc2nnc(NC(=O)c3ccco3)s2)c1,.,17%,14%,.,24µM*,17%
O=C(COc1ccc2ccccc2c1)NC1CC1,-5%,17%,11%,-14%,17µM*,?
OC1CCCN(c2c3c(nc4cc(-c5cccc(F)c5)nn24)CCCC3)C1 (configuration not stated),4%,?,?,11µM*,?,?
Cc1cc(C)c(Cn2c(=O)n(CCCCC(=O)NCc3ccccc3Cl)c(=O)c3ccccc32)c(C)c1,.,.,.,1%,-4%,.
Clc1ccccc1-c1csc(Nc2cccnc2)n1,.,8%,2.8µM*,.,?,?
Cn1ccnc1SCC(=O)c1ccc(O)cc1,.,12%,24%,.,-18%,?
Cc1ccc(C2(C)NC(=O)N(CC(=O)Nc3ccc(-c4nc5ccc(C)cc5s4)cc3)C2=O)cc1 (configuration not stated),.,?,1.8µM*,.,2.4µM*,?
COc1cc2c(cc1OC)C(C)N(C(=O)c1cc3c(s1)-c1ccccc1OC3)CC2 (configuration not stated),0%,-2%,-6%,-7%,0%,-3%
COc1ccccc1C(=O)NCCCNC(=O)c1cccnc1,.,3%,-1%,.,1%,0%
COc1ccc(CC(=O)NCc2nnc(SCC(=O)Nc3cccc(F)c3)n2C)cc1,-1%,0%,0%,5%,15µM*,-8%
COC(=O)c1ccc(COc2ccc3c(c2)CCC3)o1,.,?,?,.,17µM*,?
CC1CN(C(=O)CSc2nc(-c3ccc(F)cc3)cs2)CC(C)O1 (configuration not stated),1%,-2%,-1%,-46%,-3%,0%
Cc1ccccc1Cn1nc(C)c(NC(=O)C2c3ccccc3Oc3ccccc32)c1C,0%,1%,-3%,3%,0%,0%
CC(=O)Nc1cccc(NC(=O)CSc2nnc(NC(=O)C3CC3)s2)c1,.,10%,1%,.,?,4%
O=C(Nc1nccc(-c2cccs2)n1)c1cccs1,-11%,?,2.8µM*,?,19µM*,?
COc1ccc(-c2nc3nc(C)cc(Nc4cccc(C(F)(F)F)c4)n3n2)cc1,.,.,2%,0%,2%,1%
O=C(c1cccn2c(=O)c3cc(Br)ccc3nc12)N1CCN(c2ccccn2)CC1,-3%,2%,1%,6%,-2%,7%
COc1ccccc1CC(=O)NCc1csc(-c2cccs2)n1,.,16%,?,.,17µM*,?
CCOC(=O)c1c(C)[nH]c(C(=O)COC(=O)CSC)c1C,1%,3%,-3%,8%,11µM*,-6%
COc1ccc(C)c(NC(=O)NCCc2cnc[nH]2)c1,.,0%,-2%,.,0%,11%
CC(=O)Nc1ccc(NC(=O)c2cccc(-c3cc4ccccc4oc3=O)c2)cc1,-2%,10%,?,10µM*,?,3.2µM*
Cc1cc(C(=O)CSc2nc(N)cc(N)n2)c(C)n1C1CC1,10%,-12%,-2%,-14%,-4%,-4%
O=C(N/N=C/c1ccc2c(c1)OCO2)C1COc2ccccc2O1 (configuration not stated),-1%,3%,1%,13%,17µM*,15%
SMILES,KinaseGlo FLuc,ELG1 genotoxic,NPC1 promoter act,SMN2 splice up,FLuc counter,Rab9 promoter act
CCCCNC(=O)C(CC)(ONc1ccccc1C(F)(F)F)c1ccccc1 (configuration not stated),.,0%,2%,.,-1%,11%
CCn1c(C)nc2c(C)[n+](CC(=O)c3ccc(Br)cc3)ccc21,-1%,1.8µM*,1.1µM*,7%,?,1µM*
Cc1ccc(NC(=O)N2CCCc3ccccc32)cc1C,.,?,17%,.,21µM*,20%
Cc1ccc2nc(NC(=O)CCCc3nc4ccccc4s3)sc2c1,-1%,?,-20%,23%,17µM*,-19%
Cc1cc(C)cc(NC(=O)c2ccc(CSc3nnnn3C)cc2)c1,0%,0%,9%,-11%,13µM*,19%
CCOC(=O)c1c(C)oc2c1cc(O)c1ccccc12,-1%,?,?,3%,2.4µM*,-1%
COc1ccc(-c2nc3ccc([N+](=O)[O-])cc3[nH]2)cc1,-5%,?,1.6µM*,1µM*,1.5µM*,1.1µM*
c1coc(-c2nc3n(n2)C2(CCCCC2)[C@@H]2CCCC[C@@H]2N3)c1,.,.,.,.,0%,.
COC(=O)c1ccccc1NC(=O)CSc1c2c(nc3ccc(Cl)cc13)CCCC2,.,.,.,-13%,0%,.
O=C(O)c1ccc(-c2ccccc2)[nH]1,-3%,-2%,-3%,-16%,6%,-10%
CN(C(=O)c1cc2sccc2n1C)C1CCCCC1,1%,?,4µM*,13µM*,13µM*,3.2µM*
O=C(Nc1ccc(O)cc1C(=O)O)c1cccc(Br)c1,-1%,-1%,2%,-6%,21µM*,6%
O=C(Nc1ccc(N2CCOCC2)cc1)c1cnccn1,.,?,?,.,1.9µM*,0.32µM*
N[C@H](Cn1ccc(=O)n(Cc2ccccc2C(=O)O)c1=O)C(=O)O,0%,.,.,.,.,.
O=C(CSc1n[nH]c(=O)n1Cc1ccccc1)Nc1ccc(F)c(F)c1F,.,-10%,-2%,.,1%,-8%
COC(=O)C1=C(C)NC(C)=C(C(=O)OC)C1C(=O)OCc1nnc(-c2ccccc2Cl)o1,.,2%,0%,.,-1%,-1%
CCOc1ccc(CCNC(=O)c2sc3ncccc3c2-n2c(C)ccc2C)cc1,.,.,.,.,1%,.
CSc1nc(-c2ccc(Cl)cc2)c(C#N)c(=O)[nH]1,-8%,0%,0%,3%,?,1%
O=C(COC(=O)c1ncc(Cl)c(Cl)c1Cl)NC1CCCCCC1,.,-1%,1%,.,-10%,2%

# Screening data: PubChem BioAssay, National Center for Advancing Translational Sciences (NCATS)
